An excerpt weighted towards active compounds, which were near 32% of everything screened.
PostGolgi yeast = phenotypic screen on post-Golgi transport, primary screen; inhibition, % at 10 µM; AID 739, 2007; post-Golgi transport phenotypic cell assay; 98,000 tested, 0.9% active;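 further: yeast cells grown in 1536-well plates; yeast grown about 18 h at 30C before absorbance read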
CYP2C9 inh = blockers of cytochrome P450 2C9 activity – biochemical, luminescence, ADME assay, primary screen. CYP2C9 Supersomes, luciferin-H conversion. inhibition, % at 5 µM. AID 777, 2007. P11712. 96,000 tested, 20% active;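 active means blocking of liver enzyme CYP2C9 beyond about 50% at 5 µM, limit read from the data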
Target sequence (P11712 whole entry, looked up): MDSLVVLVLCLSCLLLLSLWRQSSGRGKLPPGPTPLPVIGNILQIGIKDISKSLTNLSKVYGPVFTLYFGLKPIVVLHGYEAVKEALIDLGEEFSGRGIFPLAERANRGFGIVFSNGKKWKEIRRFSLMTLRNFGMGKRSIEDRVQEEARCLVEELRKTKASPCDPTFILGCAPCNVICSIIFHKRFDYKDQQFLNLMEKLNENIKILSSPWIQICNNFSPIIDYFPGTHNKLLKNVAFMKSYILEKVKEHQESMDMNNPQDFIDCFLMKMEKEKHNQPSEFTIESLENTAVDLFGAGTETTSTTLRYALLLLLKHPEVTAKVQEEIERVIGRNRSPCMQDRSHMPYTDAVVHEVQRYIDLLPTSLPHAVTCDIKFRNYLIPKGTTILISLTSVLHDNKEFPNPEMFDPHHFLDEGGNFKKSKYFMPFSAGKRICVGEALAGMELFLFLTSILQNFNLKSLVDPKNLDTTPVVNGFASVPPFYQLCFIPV
CYP2C9 activ = human CYP2C9 activators, primary screen, biochemical, luminescence | activation factor at 5 µM | 96,000 tested, 1.4% active | AID 1024, 2008 | Cytochrome P450 2C9 (Homo sapiens), P11712 | recombinant CYP2C9, luciferin-H conversion; stronger effect = higher value; factor 1 = untreated enzyme, 0 = blocked;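 active means activation factor of 2 or more for CYP2C9 at a 5 µM dose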;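 further: 0 = sulfaphenazole-blocked wells and 1 = vehicle-only wells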
CYP2C19 inh = blockers of cytochrome P450 2C19 activity – biochemical, luminescence, ADME assay, primary screen | inhibition, % at 5 µM | CYP2C19 Supersomes, luciferin-H EGE luminescence, 30 min | 96,000 tested, 21% active;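 active means CYP2C19 inhibition above a set limit at 5 µM in the primary screen, cut at about 50% in these data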;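 further: plate controls were negative control wells for no effect and 2.5 mM tranylcypromine positive control for full effect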
CYP2C19 act = human CYP2C19 activators, primary screen, biochemical, luminescence; Cytochrome P450 2C19 (Homo sapiens), P33261; recombinant CYP2C19, luciferin-H EGE luminescence; stronger effect = higher value; 0 = fully inhibited enzyme, 1 = untreated enzyme; activation factor at 5 µM; 96,000 tested, under 10 active; AID 1025, 2008;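 active means activation factor of at least 2 at 5 µM in the primary screen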;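 further: 0 = wells with 2.5 mM tranylcypromine and 1 = vehicle-only wells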
PostGolgi ctrl = growth inhibition of yeast control strain, primary screen, counter-screen for post-Golgi transport modulator project | AID 738, 2007 | 98,000 tested, 5% active | inhibition, % at 10 µM | efflux-deficient yeast background strain, growth absorbance A615, 16 h
Numbers without * were called inactive; i = inactive; . = no result shown. Unless noted, no stated cut-off is given here; in the data, active means inhibition above about 30%; inactive means the rest.

SMILES	PostGolgi yeast	CYP2C9 inh	CYP2C9 activ	CYP2C19 inh	CYP2C19 act	PostGolgi ctrl
CCNS(=O)(=O)c1ccc(NC(=O)c2ccccc2)cc1	17	24	0.8	13	0.9	-5
CC(C)(CC(=O)N1CCN(c2ccc(Cl)cc2)CC1)CC1=NS(=O)(=O)c2ccccc2N1	-3	79*	0.2	64*	0.4	20
O=C(c1ccco1)N1CCN(C(c2cccs2)c2nnnn2C2CCCCC2)CC1 (stereo not drawn)	3	68*	0.3	45	0.5	-4
CCCCc1nn(-c2cc(Cl)ccc2OC)c2c1C(=O)CC(C)(C)C2	-4	56*	0.4	44	0.6	32*
CCOc1ccc(-n2c(SCC(=O)Nc3ccccc3C)n[nH]c2=O)cc1	9	-24	1.2	20	0.8	25
N#Cc1ccc(Oc2cccc(C(=O)O)c2)cc1C#N	2	-6	1.1	-6	1.1	10
OCCNc1ncnc2c1ncn2Cc1ccccc1	-4	4	1	33	0.7	4
Cc1occc1-c1nnc(SCC(=O)c2ccc(F)cc2)o1	-1	32	0.7	84*	0.2	3
CCOc1ccc(C(=O)OCC(=O)Nc2cc(C)on2)cc1OCC	-7	13	0.9	17	0.8	3
Cc1cccc(NCCC(=O)c2ccc(Br)cc2)c1	-3	23	0.8	32	0.7	-1
Cc1scc(C(=O)N/N=C/c2ccc(OCC(C)C)cc2)c1C	3	82*	0.2	72*	0.3	26
CC1CCc2c(sc(NC(=O)CSc3ncnc4c3cnn4-c3ccccc3Cl)c2C#N)C1 (stereo not drawn)	2	72*	0.3	27	0.7	-2
CCOCCCNC(=O)COc1ccc(OC)cc1	-10	8	0.9	38	0.6	-6
CCOC(=O)C(C(=O)NCc1ccc(F)cc1)c1ncc(C(F)(F)F)cc1Cl (stereo not drawn)	-6	4	1	22	0.8	-7
CCOC(=O)Cc1csc(NC(=O)c2cccnc2)n1	0	10	0.9	14	0.9	5
CC(=O)C1=C(O)C(=O)N(CCc2c[nH]c3ccccc23)C1c1ccc(O)cc1 (stereo not drawn)	-4	53*	0.5	-11	1.1	28
Nc1nc2n(n1)C(c1c(F)cccc1Cl)CC(c1ccc(F)cc1)N2 (stereo not drawn)	-6	.	.	.	.	-4
O=C(Nn1cnnc1)c1ccccc1-c1ccccc1	-9	3	1	-5	1	30
COc1ccc(OC(=O)Nc2ccccc2)cc1	-7	67*	0.3	78*	0.2	2
Cn1c(CNc2ccccn2)c(C#N)c2ccccc21	-4	11	0.9	75*	0.2	6
COc1ccc2c(C(=O)CN3CCN(CCO)CC3)c[nH]c2c1	7	2	1	2	1	-5
O=C(NCc1ccc2c(c1)OCO2)c1cc(-n2cnnc2)ccc1Cl	-8	5	0.9	8	0.9	46*
COc1ccc(-n2c(SCC(=O)Nc3nccs3)nc3c(c2=O)SC(C)C3)cc1 (stereo not drawn)	-5	25	0.8	-14	1.1	-5
CCCC(=O)c1ccc(N2CCCCCC2)c(F)c1	-1	20	0.8	9	0.9	2
CO/N=C(/CS(=O)Cc1ccc(Cl)cc1)c1ccc(Cl)cc1 (stereo not drawn)	14	56*	0.4	96*	0	29
SMILES	PostGolgi yeast	CYP2C9 inh	CYP2C9 activ	CYP2C19 inh	CYP2C19 act	PostGolgi ctrl
O=C(/C=C/c1ccc2c(c1)OCO2)NCCSCc1ccc(Cl)cc1Cl	-6	73*	0.3	21	0.8	17
CCSc1nc(-c2ccc(OC)cc2)ccc1C#N	-1	90*	0.1	63*	0.4	9
Cc1cccc(C(=O)NC(=S)Nc2ccc(S(=O)(=O)N3CCCCC3)cc2)c1	0	44	0.6	22	0.8	3
Cc1ccnc(N2C(=O)c3ccccc3C2O)c1 (stereo not drawn)	-3	14	0.9	50*	0.5	8
COc1ccc(OC)c(S(=O)(=O)n2cccn2)c1	24	-23	1.2	5	0.9	2
Cc1cc(C)n2nc(C(=O)NCc3ccccc3)nc2n1	-4	-6	1.1	-11	1.1	-3
O=C1C2CC=C(Cl)CC2C(=O)N1CC1OCCc2ccccc21 (stereo not drawn)	0	55*	0.4	74*	0.3	6
O=C(O)Cn1nnnc1SCC(=O)Nc1ccc(OC(F)(F)F)cc1	0	-14	1.1	-18	1.2	-1
O=C(O)/C(=C\c1ccco1)NC(=O)c1cccc2ccccc12	1	9	0.9	14	0.9	-5
CC1(C)CC(=O)C=C(NCC(=O)O)C1	-3	-3	1	1	1	-1
COc1ccnc(Oc2ccc(F)cc2)c1C(=O)N/C=N/OCc1ccc(F)cc1Cl	-2	18	0.8	0	1	38*
CCOC(=O)N1CCC(NC(=O)c2ccc(CS(=O)(=O)c3ccccc3C)o2)CC1	-3	77*	0.2	-9	1.1	5
Cc1cc(C)n(-c2ccc(C(=O)OCC(=O)c3c(N)n(C)c(=O)n(C)c3=O)cc2)n1	-2	11	0.9	20	0.8	-11
COc1cccc(C2CC(=O)Nc3cc4c(cc32)OCCO4)c1OC(C)C (stereo not drawn)	1	63*	0.4	49	0.5	16
COc1cc(OC)cc(C(=O)NCC(=O)N2CCCCC2)c1	-3	-24	1.2	1	1	6
Cc1c(C(=O)N2CCOCC2)sc(NC(=O)c2ccc3c(c2)OCO3)c1C#N	-7	11	0.9	-8	1.1	2
CCOc1ncccc1C(=O)OCC(=O)Nc1c(C)cccc1C	20	24	0.8	52*	0.5	10
Cn1c(SC/C=C/c2ccccc2)nnc1-c1ccco1	4	.	.	.	.	30*
CN1C(=O)c2cccc3c(S(=O)(=O)Nc4ccccn4)ccc1c23	2	.	.	.	.	0
CCOC(=O)c1ccc(CSc2nnc(-c3ccncc3)n2N)cc1	4	38	0.6	68*	0.3	-5
COCCNC(=O)c1ccc2c(=O)n(Cc3ccco3)c(SCC(=O)NC3CCCCC3)nc2c1	8	24	0.8	30	0.7	-2
Cc1ccc(S(=O)(=O)NCC(=O)OC(C(=O)c2ccccc2)c2ccccc2)cc1 (stereo not drawn)	-1	57*	0.4	47	0.5	8
CC(=NCCc1ccccc1)C1=C(O)COC1=O	-3	9	0.9	27	0.7	4

Compound activity from PubChem.
